Screens (PubChem)
Only some compounds are listed: those with a hit (about 3.2% of all), similar ones and a draw of the others.
Tau FP inhib – blocks human tau fibril formation measured by polarization. K18 P301L tau heparin fibrillization, Alexa594 FP, 6 h. Potency, µM (highest dose often 57.7 µM), without a hit: at the top dose activity, negative = inhibition, usual class: inhibitors. 0.39% of 280,000 active. AID 1468; note: nearly all actives have a fitted effect of over 55% in size
Target sequence (P10636 561-689 P618L limits assumed): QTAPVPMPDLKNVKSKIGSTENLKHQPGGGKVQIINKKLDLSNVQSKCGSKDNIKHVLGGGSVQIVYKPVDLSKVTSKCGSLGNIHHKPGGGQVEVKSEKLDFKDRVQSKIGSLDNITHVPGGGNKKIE
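Compound effects on tau fibrillization are measured by Alexa 594 fluorescence polarization (ex 555, em 632 nm). K18 P301L tau is used at 15 uM with 0.24 uM labeled tracer, and 20 uM heparin induces aggregation over 6 hr at 37 C.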
Tau fibril ThT – tau fibrillization inhibition (ThT binding). Potency, µM (series often up to 57.4 µM), for the others: at the highest dose activity, negative = inhibition, actives largely listed as inhibitors. P10636. recombinant tau K18 P301L, heparin-induced fibrillization, ThT fluorescence. AID 1460. 2.1% of 270,000 active; note: nearly all actives have a fitted effect of over 55% in size
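Recombinant human tau K18 fragment […] carrying P301L, 15 uM unlabeled plus 0.24 uM Alexa 594-labeled, was fibrillized with 20 uM heparin in 100 mM sodium acetate pH 7 for 6 hr at 37 C; 30 uM ThT fluorescence read after 1 hr.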
TR SRC2 fluor cs – counter-screen for TRb-SRC2 inhibitors: fluorescence interference; TRb/SRC2 Texas Red total fluorescence interference; Potency, µM (titrated, usually from 106 µM), without a hit: top-dose fluorescence change, negative = quenching; 0.29% of 280,000 active; AID 1479; active = well fitted curve in either direction with a large enough effect; inconclusive = small, poorly fitted or top-dose-only effect
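Human TRb ligand-binding domain at 0.6 uM with 20 nM Texas Red SRC2 peptide in Tris buffer containing 1 uM T3 and 5% DMSO, incubated with compound 5 h at ambient temperature. Total fluorescence (555/632 nm) calculated as parallel + 2 × perpendicular.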
TRb SRC2 PPI – TRbeta-SRC2 interaction inhibition. P10828. TRbeta-SRC2 peptide binding, fluorescence polarization; receptor liganded with 1 µM T3. Potency, µM (highest dose often 106 µM), for inactives: at the top dose activity change, negative = inhibition, usual class: inhibitors. 0.065% of 280,000 active. AID 1469;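 note: plate controls were bound peptide for no effect and peptide without receptor for full effect; nearly all actives have a fitted effect of over 50% in size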
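Human TRb ligand-binding domain (0.6 uM) is mixed with 20 nM Texas Red SRC2 peptide and 1 uM T3; after compound addition and 5 hr at ambient temperature, polarization is measured and normalized to unbound and bound controls.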
GoLoco inh red – inhibitors of human Gai1-RGS12 GoLoco interaction (red fluorophore); 0.44% of 230,000 active; P63096; Gai1:RGS12 GoLoco peptide FP, rhodamine, 10 min; Potency, µM (series often up to 61.6 µM), without a hit: at the top dose activity, negative = inhibition, most hits filed as inhibitors; AID 880; active = well fitted inhibition curve with a large enough effect, not every such curve was filed as active; inactive = no such curve, though single readings can be large or run the other way; note: nearly all actives have a fitted effect of over 30% in size
Target sequence (P63096 whole entry, looked up): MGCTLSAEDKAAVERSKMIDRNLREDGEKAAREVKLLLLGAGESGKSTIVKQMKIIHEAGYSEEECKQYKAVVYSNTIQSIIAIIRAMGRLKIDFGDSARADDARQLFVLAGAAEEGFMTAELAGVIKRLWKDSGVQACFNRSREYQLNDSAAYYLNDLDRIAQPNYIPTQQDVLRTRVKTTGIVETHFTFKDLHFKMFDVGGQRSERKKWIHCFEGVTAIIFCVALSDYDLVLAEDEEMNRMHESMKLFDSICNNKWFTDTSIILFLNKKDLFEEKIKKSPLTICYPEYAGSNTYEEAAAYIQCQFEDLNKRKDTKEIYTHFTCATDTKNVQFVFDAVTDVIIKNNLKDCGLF
Tau fluor cs – counter-screen for tau fibril formation inhibitors. Potency, µM (titrated, usually from 57.7 µM), for inactives: top-dose activity change, negative = decrease. AID 1463. 0.93% of 280,000 active. tau K18 P301L (four-repeat tau fragment) Alexa594 fluorescence, heparin fibrillization; note: nearly all actives have a fitted effect of over 55% in size
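Human K18 P301L tau (15 uM unlabeled plus 0.24 uM Alexa 594-labeled, final) in 100 mM sodium acetate pH 7 was mixed with compound and 20 uM heparin and incubated 6 hr at 37 C.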
An asterisk follows results filed as active; ! = a repeat was not active; [ ] = another dose, or the depositor's remark. Unless noted, calls come from the whole dose curve; as a rule, active = well fitted curve in the direction sought with a large enough effect; inconclusive = small, poorly fitted or top-dose-only effect, or another doubt; inactive = no such curve, though single readings can be large; an effect the other way counts as inactive or inconclusive. Unless noted, % is set by controls: 0 for no effect and ±100 for the full control effect; potency is the fitted concentration of half-maximal effect.

CCOC(=O)C1=C(CSc2nc(CC)c(C)cc2C#N)OC(N)=C(C#N)C1c1ccc(OC)cc1 (configuration not stated) was read as Tau FP inhib 2%, Tau fibril ThT -12%, TR SRC2 fluor cs 2%, TRb SRC2 PPI 16%, GoLoco inh red 30% and Tau fluor cs -14%.
Screening CC1=C(C(=O)O)N2C(=O)[C@@H](NC(=O)[C@@H](N)c3ccc(O)cc3)[C@@H]2SC1 returned TR SRC2 fluor cs 1%[53 µM], TRb SRC2 PPI -11%[53 µM] and GoLoco inh red 5%[21.6 µM].
Screening O=S(=O)(Nc1cc(Sc2cccc3cccnc23)c(O)c2ccccc12)c1ccccc1 returned Tau FP inhib inconclusive, Tau fibril ThT 16µM*, TR SRC2 fluor cs -2%, TRb SRC2 PPI 2%, GoLoco inh red -10% and Tau fluor cs 16µM*[quencher].
For COc1cccc(CNc2cnc3ccccc3c2)c1O the results were Tau FP inhib 10%, Tau fibril ThT inconclusive, TR SRC2 fluor cs 0%, TRb SRC2 PPI -2%, GoLoco inh red 0% and Tau fluor cs inconclusive.
`O=Cc1s/c(=N\S(=O)(=O)c2ccccc2)n(CCCCl)c1Cl` gave Tau FP inhib inconclusive, Tau fibril ThT 28µM*, TR SRC2 fluor cs 0%, TRb SRC2 PPI -1%, GoLoco inh red 12% and Tau fluor cs -12%.
`Cc1nn(C)c(Oc2ccccc2)c1/C=N/OCc1ccc(C(=O)OC(C)(C)C)cc1` gave TR SRC2 fluor cs -1%[201 µM] and TRb SRC2 PPI -5%[201 µM].
`Cc1ccc(C(OCC(C)(C)C[N+](C)(C)C)c2ccccc2)cc1` (configuration not stated) gave Tau FP inhib -2%, Tau fibril ThT -12%, TR SRC2 fluor cs 1%, TRb SRC2 PPI -5%, GoLoco inh red 8.9µM* and Tau fluor cs -10%.
For CCOC(=O)c1sc(NC(=O)c2cc(-c3ccc(C)cc3)nc3ccccc23)c(C#N)c1C the results were Tau FP inhib inconclusive, Tau fibril ThT inconclusive, TR SRC2 fluor cs -7%, TRb SRC2 PPI 6%, GoLoco inh red -2% and Tau fluor cs -26%.
For C/C(=N\Nc1ccc(C#N)cc1[N+](=O)[O-])c1ccc(O)cc1 the results were Tau FP inhib 9%, Tau fibril ThT inconclusive, TR SRC2 fluor cs -9%, TRb SRC2 PPI 2%, GoLoco inh red -2% and Tau fluor cs inconclusive.
CC1=C/C(=C\c2ccc(Br)o2)C(=O)O1 was read as Tau FP inhib -2%, Tau fibril ThT -12%, TR SRC2 fluor cs -2%, TRb SRC2 PPI 0%, GoLoco inh red -1% and Tau fluor cs -5%.
`CC1(OC(=O)C2CCCC2)C(=O)C=C2C=C(c3ccsc3)N(Cc3ccccc3)C=C2C1=O` (configuration not stated) gave Tau FP inhib inconclusive, Tau fibril ThT 10µM*!, TR SRC2 fluor cs 8%[11.2 µM], TRb SRC2 PPI 4%[11.2 µM], GoLoco inh red -2%[14.2 µM] and Tau fluor cs -5%[11.6 µM].
Screening Cc1ccc(Cn2c3ccccc3c3cnn(CC(=O)N4CCCCCC4)c(=O)c32)cc1 returned Tau FP inhib -11%, Tau fibril ThT -14%, TR SRC2 fluor cs 6%, TRb SRC2 PPI -1% and Tau fluor cs -12%.
COc1ccc(CNc2ncnc3c2[nH]c2ccccc23)cc1 was read as Tau FP inhib 0%, Tau fibril ThT inconclusive, TR SRC2 fluor cs -1%, TRb SRC2 PPI -7%, GoLoco inh red 0% and Tau fluor cs 20µM*[quencher].
`COc1cc(-c2nc3ccccn3c2/N=C/c2ccccc2)ccc1O` gave Tau FP inhib -15%, Tau fibril ThT inconclusive, TR SRC2 fluor cs -4%, TRb SRC2 PPI -2%, GoLoco inh red 0% and Tau fluor cs -26%.
`COc1ccc(C2=C(Nc3ccc(Br)c(C)c3)c3ccccc3C2=O)cc1` gave Tau FP inhib 6%, Tau fibril ThT inconclusive, TR SRC2 fluor cs 1%, TRb SRC2 PPI -6% and Tau fluor cs 4µM*[quencher].
`O=c1[nH]c2ccc(Br)cc2c(-c2ccccc2)c1N1CCOCC1` gave Tau FP inhib -4%, Tau fibril ThT -15%, TR SRC2 fluor cs -3%, TRb SRC2 PPI 10%, GoLoco inh red 9% and Tau fluor cs -15%.
Screening C=CCn1c(C)cc(C(=O)COC(=O)c2ccc(N)c([N+](=O)[O-])c2)c1C returned Tau FP inhib -9%, Tau fibril ThT inconclusive, TR SRC2 fluor cs 3%, TRb SRC2 PPI -4%, GoLoco inh red -4% and Tau fluor cs 25µM*[quencher].
For O=C(CCOc1ccccc1)N(Cc1cccnc1)c1nc2ccc(F)cc2s1 the results were Tau FP inhib -6%, Tau fibril ThT 0%, TR SRC2 fluor cs -3%, TRb SRC2 PPI -8% and Tau fluor cs -3%.
Screening CN(C)c1ccc(NC(=O)c2sc(SCC(=O)Nc3nccs3)nc2N)cc1 returned Tau FP inhib 11%, Tau fibril ThT 4µM*, TR SRC2 fluor cs -6%, TRb SRC2 PPI 3%, GoLoco inh red -39% and Tau fluor cs 14µM*[quencher].
`CCOc1cc(/C=N/N=C2/NC(=O)C(CC(=O)O)S2)ccc1OCc1ccc(Cl)cc1Cl` (configuration not stated) gave Tau FP inhib -1%, Tau fibril ThT inconclusive, TR SRC2 fluor cs -6%, TRb SRC2 PPI 9%, GoLoco inh red 8% and Tau fluor cs 8%.
`COc1cc2cc(CN(Cc3nnnn3Cc3ccco3)C3CCCCC3)c(=O)[nH]c2cc1OC` gave Tau FP inhib inconclusive, Tau fibril ThT 16µM*, TR SRC2 fluor cs -16%, TRb SRC2 PPI -13%, GoLoco inh red 80% and Tau fluor cs inconclusive.
Screening O=C(c1csnn1)N1CCC2(CCCN(c3ccccc3)C2)CC1 returned GoLoco inh red 6%.
For CC(=O)Nc1cccc(-c2nnc(SCC(=O)c3ccc([N+](=O)[O-])cc3)o2)c1 the results were Tau FP inhib -3%, Tau fibril ThT inconclusive, TR SRC2 fluor cs 6%, TRb SRC2 PPI 9% and Tau fluor cs -23%.
